Measurements: PubChem BioAssay (NCATS)
Results filed as inconclusive are left out. Values without a mark were called inactive. The call rests on the fitted dose curve; in most records, active means well fitted cell-killing curve with a large enough effect; inconclusive means small, poorly fitted or top-dose-only effect, or effect the other way; inactive means flat fitted curve, though single readings scatter. Peptide text beside a SMILES is read from it.

Assay: S16 Schwann cell viability assay (CellTiter-Glo assay) (AID 624031);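 further: cellular ATP luminescence as a viability measure; plate controls were DMSO-treated cells for no effect and cell-free wells for full effect; nearly all actives have a fitted effect of over 70% in size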
Conditions: S16 rat Schwann cells viability, 24 h; series mostly up to 25.7 µM; activity change, negative = cytotoxicity: at the top concentration
Summary of the method: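 Native S16 Schwann cells (rat), serum-containing medium, overnight attachment then 24 h drug exposure at 37 °C/5% CO2. CellTiter-Glo ATP signal; normalized to cell-free and vehicle wells.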

Row | Structure (SMILES) | activity change, negative = cytotoxicity
1 | CCC(C)C(=O)OC1CCC=C2C=CC(C)C(CCC3CC(O)CC(=O)O3)[C@@H]21 (stereo partly drawn) | -2.67% [at 57.5 µM]
2 | CC(=O)OC1CCC2C3CCc4cc(O)ccc4C3CCC12C (stereo not drawn) | -29% [at 57.5 µM]
3 | CC[C@@]12CCCN3CCc4c(n(c5ccccc45)[C@](O)(C(=O)OC)C1)C32 (stereo partly drawn) | -5.3% [at 57.5 µM]
4 | OCC1OC([S-])[C@H](O)C(O)C1O.[Au+] (stereo partly drawn) | -24.9% [at 57.5 µM]
5 | CC(C)C1CCC(C(=O)NC(Cc2ccccc2)C(=O)O)CC1 (stereo not drawn) | -3.3% [at 57.5 µM]
6 | CCC(CCC(C)C1CCC2C3CC=C4CC(O)CC[C@@]4(C)C3CC[C@@]12C)C(C)C (stereo partly drawn) | 1.71% [at 57.5 µM]
7 | C[C@]12CCC(=O)C=C1CCC1C2C(=O)C[C@]2(C)C1CC[C@]2(O)C(=O)CO (stereo partly drawn) | -20% [at 57.5 µM]
8 | OCC1O[C@H](OC2C(CO)O[C@@](O)(CO)C2O)C(O)C(O)C1O (stereo partly drawn) | 2.74% [at 57.5 µM]
9 | CC1(C)OC2CO[C@]3(COS(N)(=O)=O)OC(C)(C)OC3C2O1 (stereo partly drawn) | 7.53% [at 57.5 µM]
10 | CC1(C)OC2CC(=O)OC[C@@]23C1CC(=O)[C@]1(C)C3CC[C@@]2(C)C(c3ccoc3)OC(=O)C3O[C@@]321 (stereo partly drawn) | -6.04% [at 57.5 µM]
11 | COC1C=CO[C@@]2(C)Oc3c(C)c(O)c4c(O)c(c5c(nc6cc(C)ccn65)c4c3C2=O)NC(=O)/C(C)=C\C=CC(C)C(O)[C@@H](C)C(O)C(C)[C@@H](OC(C)=O)C1C (stereo partly drawn) | 5.65% [at 57.5 µM]
12 | COC(=O)C(Cc1ccccc1)NC(=O)C(N)CC(=O)O (stereo not drawn) (H-Asp-Phe-OMe; configuration not given here) | -27.5% [at 57.5 µM]
13 | C[C@]12C=CC(=O)C=C1CCC1C2C(O)C[C@]2(C)C1CC[C@]2(O)C(=O)CO (stereo partly drawn) | -3.9% [at 57.5 µM]
14 | CC1(C)S[C@H]2C(NC(=O)[C@@H](N)c3ccc(O)cc3)C(=O)N2[C@@H]1C(=O)O (stereo partly drawn) | 3.58% [at 57.5 µM]
15 | CC(C)=CCC[C@](C)(O)C1CC=C(C)CC1 (stereo partly drawn) | -2.6% [at 57.5 µM]
16 | C[C@]1(c2ccccc2)OC(C(=O)O)=CC1=O | 17.4% [at 57.5 µM]
17 | COc1ccc2cc(C(C)CO)ccc2c1 (stereo not drawn) | 6.63% [at 57.5 µM]
18 | COC1C=CO[C@@]2(C)Oc3c(C)c(O)c4c(O)c(c(C=NN5CCN(C)CC5)c(O)c4c3C2=O)NC(=O)/C(C)=C\C=CC(C)C(O)[C@@H](C)C(O)C(C)[C@H](OC(C)=O)C1C (stereo partly drawn) | 4.69% [at 57.5 µM]
19 | CC1CCC(C(C)C)C(=O)C1 (stereo not drawn) | -2.6% [at 57.5 µM]
20 | CNC1CC(N)[C@H](O)[C@@H](O[C@@H]2OC(CO)C3OC4(OC(C(N)CO)C(O)C(O)C4O)O[C@@H]3[C@H]2O)C1O (stereo partly drawn) | -4.26% [at 57.5 µM]
21 | CCCC(=O)O[C@]1(C(=O)CO)CCC2[C@@H]3CCC4=CC(=O)CC[C@]4(C)C3C(O)C[C@]21C (stereo partly drawn) | -3.78% [at 57.5 µM]
22 | CC(=O)[C@]1(O)CCC2C3C=C(Cl)C4=CC(=O)C5CC5[C@@]4(C)C3CC[C@]21C (stereo partly drawn) | 0% [at 57.5 µM]
23 | CC(=O)N[C@@H]1C(O)OC(CO)C(O)C1O (stereo partly drawn) | 10.2% [at 57.5 µM]
24 | C/C1=C2N=C(/C=C3N=C(/C(C)=C4\[N-]C(C)(C5N=C1C(C)(CCC(=O)NCC(C)OP(=O)([O-])O[C@H]1C(O)C(n6cnc7cc(C)c(C)cc76)O[C@@H]1CO)C5CC(N)=O)C(C)(CC(N)=O)C4CCC(N)=O)C(C)(CC(N)=O)C\3CCC(N)=O)C(C)(C)C/2CCC(N)=O.[CH2-]C1OC(n2cnc3c(N)ncnc32)C(O)C1O.[Co] (stereo partly drawn) | -1.52% [at 57.5 µM]
25 | O=C1OC(CO)C(O)C(O)C1O (stereo not drawn) | 4.98% [at 57.5 µM]
26 | CNC1C(OC2C(O[C@@H]3C(O)C(O)[C@@H](N=C(N)N)C(O)C3N=C(N)N)OC(C)[C@@]2(O)CO)OC(CO)C(O)C1O (stereo partly drawn) | 15.2% [at 57.5 µM]
27 | COc1cc(C2c3cc4c(cc3C(O[C@@H]3OC5COC(c6cccs6)OC5C(O)C3O)C3COC(=O)C23)OCO4)cc(OC)c1O (stereo partly drawn) | -27.3% [at 57.5 µM]
28 | Nc1nc2ncc(CNc3ccc(C(=O)NC(CCC(=O)O)C(=O)O)cc3)nc2c(=O)[nH]1 (stereo not drawn) | -3.53% [at 57.5 µM]
